# Reference: the supplement of paper PMC8728848
# The sample as a whole holds a higher share of the strongest signals than the screen did.
# How the values were obtained:
# Assay in all cases: glycan array binding signal (z-score within array); higher = stronger binding
# Conditions in all cases: glycan notation: IUPAC condensed, linker removed
# [1] = target: Neu5Ac(a2-3)Gal(b1-4)GlcNAc(b1-2)[Neu5Ac(a2-3)Gal(b1-4)GlcNAc(b1-4)]Man(a1-3)[GlcNAc(b1-4)][Neu5Ac(a2-3)Gal(b1-4)GlcNAc(b1-2)[Neu5Ac(a2-3)Gal(b1-4)GlcNAc(b1-6)]Man(a1-6)]Man(b1-4)GlcNAc(b1-4)GlcNAc
# Summary of the method: (§1)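 Columns mapping to the same glycan were averaged after glycan names were converted to IUPAC-condensed notation. The data come from 3228 arrays in the Consortium for Functional Glycomics database, limited to those with an available protein sequence. Binding is reported as a within-array Z-score averaged across arrays of one protein sequence and across linkers.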
# [2] = target: Neu5Ac(a2-3)Gal(b1-4)GlcNAc(b1-6)GalNAc
# Summary of the method: as §1
# [3] = target: Neu5Ac(a2-3)Gal(b1-4)[Fuc(a1-3)]GlcNAc6S
# Summary of the method: as §1
# [4] = target: Neu5Ac(a2-3)Gal6S(b1-4)GlcNAc
# Summary of the method: as §1
# [5] = target: Neu5Ac(a2-3)[Neu5Ac(a2-6)]GalNAc
# Summary of the method: as §1
# [6] = target: Neu5Ac(a2-6)Gal(b1-4)GlcNAc(b1-2)Man(a1-3)[GlcNAc(b1-4)][Neu5Ac(a2-6)Gal(b1-4)GlcNAc(b1-2)Man(a1-6)]Man(b1-4)GlcNAc(b1-4)GlcNAc
# Summary of the method: as §1
# [7] = target: Neu5Ac(a2-6)Gal(b1-4)GlcNAc(b1-2)Man(a1-3)[Neu5Ac(a2-6)Gal(b1-4)GlcNAc(b1-2)Man(a1-6)]Man(b1-4)GlcNAc(b1-4)[Fuc(a1-6)]GlcNAc
# Summary of the method: as §1
# [8] = target: Neu5Ac(a2-6)Gal(b1-4)GlcNAc(b1-2)Man(a1-6)[GlcNAc(b1-2)Man(a1-3)]Man(b1-4)GlcNAc(b1-4)GlcNAc
# Summary of the method: as §1
# [9] = target: Neu5Gc(a2-3)Gal(b1-3)[Fuc(a1-4)]GlcNAc
# Summary of the method: as §1
# [10] = target: Neu5Gc(a2-8)Neu5Gc(a2-6)Gal(b1-4)GlcNAc
# Summary of the method: as §1
binder,measurement,setting,value
"Clec18Av1 (Homo sapiens), A5D8T8 (protein) MLHPETSPGRGHLLAVLLALLGTAWAEVWPPQLQEQAPMAGALNRKESFLLLSLHNRLRSWVQPPAADMRRLDWSDSLAQLAQARAALCGTPTPSLASGLWRTLQVGWNMQLLPAGLVSFVEVVSLWFAEGQRYSHAAGECARNATCTHYTQLVWATSSQLGCGRHLCSAGQAAIEAFVCAYSPRGNWEVNGKTIVPYKKGAWCSLCTASVSGCFKAWDHAGGLCEVPRNPCRMSCQNHGRLNISTCHCHCPPGYTGRYCQVRCSLQCVHGRFREEECSCVCDIGYGGAQCATKVHFPFHTCDLRIDGDCFMVSSEADTYYRARMKCQRKGGVLAQIKSQKVQDILAFYLGRLETTNEVIDSDFETRNFWIGLTYKTAKDSFRWATGEHQAFTSFAFGQPDNHGFGNCVELQASAAFNWNDQRCKTRNRYICQFAQEHISRWGPGS",glycan array binding signal (z-score),[1],-0.868
same,glycan array binding signal (z-score),[2],1.49
same,glycan array binding signal (z-score),[3],-0.818
same,glycan array binding signal (z-score),[4],-0.585
same,glycan array binding signal (z-score),[5],-0.853
same,glycan array binding signal (z-score),[6],-0.604
same,glycan array binding signal (z-score),[7],3.58
same,glycan array binding signal (z-score),[8],4.86
same,glycan array binding signal (z-score),[9],-0.646
same,glycan array binding signal (z-score),[10],0.057
